Data published in PubChem BioAssay (NCATS).
Active and inactive are the calls of the source. Calls come from the whole dose curve; as a rule, active = well fitted curve in the direction sought with a large enough effect; inconclusive = small, poorly fitted or top-dose-only effect, or effect the other way, or another doubt; inactive = no such curve, though single readings can be large or run the other way.

Assay: Inducers of the Endoplasmic Reticulum Stress Response (ERSR) in human glioma: Validation (AID 504836)
Conditions: human glioma cells, ER stress response reporter; series mostly up to 38.3 µM
In short: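 Stably transfected U87-MG glioma cells carrying a GRP78-based luciferase sensor; 16 h compound incubation. Luminescence end-point read 10 min after Bright-Glo addition at room temperature.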
With CC(C)(C)NCC(O)c1cc(O)cc(O)c1 (centres undefined) the outcome was “inactive”. In the case of C[N+](C)(C)CCCCCC[N+](C)(C)C, the outcome is reported as “inactive”. With CN(C)C(=O)Oc1ccc[n+](C)c1 the outcome was “inactive”. With CCCCCCCCCCCCCCCC(=O)NCCO the outcome was “inactive”. With CC(N=C(NC#N)Nc1ccncc1)C(C)(C)C (centres undefined) the outcome was “inactive”. With CC(=O)c1ccc(S(=O)(=O)NC(=O)NC2CCCCC2)cc1 the outcome was “inactive”. For NC1CCN(c2cccc(Cl)n2)CC1, the outcome was “inactive”. In the case of OCCN1CCN(CC/C=C2/c3ccccc3Sc3ccc(C(F)(F)F)cc32)CC1, the outcome is reported as “inactive”. With O=C(O)CN(CCN(CC(=O)O)CC(=O)O)CCN(CC(=O)O)CC(=O)O the outcome was “inactive”. With CCN1CCCC1CNC(=O)c1cc(S(=O)(=O)CC)c(N)cc1OC (centres undefined) the outcome was “inactive”. In the case of COCCOC(=O)C1=C(C)NC(C)=C(C(=O)OC(C)C)C1c1cccc([N+](=O)[O-])c1 (centres undefined), the outcome is reported as “inactive”. For CNCCCC12CCC(c3ccccc31)c1ccccc12, the outcome was “inactive”. For CC(=O)OCC(=O)[C@@]1(O)CC[C@H]2[C@@H]3CCC4=CC(=O)CC[C@]4(C)[C@H]3C(=O)C[C@@]21C, the outcome was “inactive”. In the case of Nc1ccc(S(=O)(=O)Nc2ccnn2-c2ccccc2)cc1, the outcome is reported as “inactive”. With CC(C)(C)NC[C@H](O)COc1nsnc1N1CCOCC1 the outcome was “inactive”. With N[C@@H](COP(=O)(O)O)C(=O)O the outcome was “inactive”. With CCN1CCC[C@H]1CNC(=O)c1c(O)c(Cl)cc(Cl)c1OC the outcome was “inactive”. With CCOC(=O)c1cnc2c(cnn2CC)c1NN=C(C)C the outcome was “inactive”. For CCN(CC)CCNC(=O)c1ccc(N)cc1, the outcome was “inactive”. For NC(=O)N1c2ccccc2C=Cc2ccccc21, the outcome was “inactive”. With NC(N)=Nc1nc(CSCC/C(N)=N/S(N)(=O)=O)cs1 the outcome was “inactive”. With O=C(O)CCCCCCCC(=O)O the outcome was “inactive”. In the case of COc1ccc2[nH]cc(CCNC(C)=O)c2c1, the outcome is reported as “inactive”. In the case of C[N+](C)(C)CCOC(N)=O, the outcome is reported as “inactive”. With CCN(CC)C(=O)c1ccc(O)c(OC)c1 the outcome was “inactive”. For O=c1c(-c2ccc(O)cc2)coc2cc(O)cc(O)c12, the outcome was “inactive”. For CC(C)NNC(=O)c1ccncc1, the outcome was “inactive”. With Nc1ncnc2c1ncn2[C@@H]1O[C@H](CO)[C@@H](O)[C@H]1O the outcome was “inactive”. In the case of CCCNC(C)C(=O)Nc1ccccc1C (centres undefined), the outcome is reported as “inactive”. In the case of CNCCC=C1c2ccccc2CCc2ccccc21, the outcome is reported as “inactive”. For COc1ccc(C2CNC(=O)C2)cc1OC1CCCC1 (centres undefined), the outcome was “inactive”. For CCOC(=O)[C@H](CCc1ccccc1)N[C@@H](C)C(=O)N1[C@H](C(=O)O)C[C@H]2CCCC[C@@H]21, the outcome was “inactive”. With NC/C=C/C(=O)O the outcome was “inactive”. In the case of C1COC(NC(C2CC2)C2CC2)=N1, the outcome is reported as “inactive”.
